The campaign covered roughly 53,000 sequences. About 3,700 (7%) were called active. Shown is part of a subset that was picked to be rich in actives. Unmarked numbers belong to inactive results.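 Rule for the calls: active = gene knockdowns whose robust z-score for IL-1 alpha signal is at least 2 or at most -2, so actives lie on both sides; inactive = the rest.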

This experiment in a line: Components of the Cytosolic LPS Sensing Pathway: Gene Identification via Genome-wide siRNA Screen.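 Note: robust z of the log signal after scaling to non-targeting control siRNA wells of the plate.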 The conditions noted are these: RAW264.7 macrophages, IL-1a HTRF, actives lie on both sides, screened at 100 nM (by protocol), cells primed 5 h with Pam3CSK4 first. In short, it runs like this:
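RAW264.7; siRNA 100 nM final, RNAiMAX, 48h 37 degrees C; Pam3CSK4 5 h; LipidA + TransIT-TKO 24 h; IL-1a HTRF; CellTiter-Glo viability; robust z vs negative-control median.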
With GGAAUACACUCAAUAUUGATT against Nupl1, the z-score is -2.59 (active). The value for ACAUUUAUCACGACCCUUCTT against Olfr777 was 1.3. As for GGCACAAGUUGACCAAUAUTT against Rtn1, the z-score was -0.263.

For the sequence GGGCUUGUUUGACUUUCAUTT against Btd, the z-score is 0.175. The value for GCGUGGUGUAUUUGAAUCATT against Ch25h was 2.31 (active); that for CGUAGAGAUCAGUUCAAUGTT against Clock was -1.36. Regarding CUGAUCCUUCAAUUAACAUTT against Olfr202, the z-score was 0.0318.

For GCCAGGAGUACUGUAUAUATT against Spint1, the z-score was -0.366. In the case of GGGUCUCAAAGCAGUUUUUTT against Rhoj, the z-score is 3.99 (active). On to GCAUUGGUGUUUAGUUGGUTT against Gdf2, for which the z-score was 1.11. For the sequence GGACAAUUACAUCCAGCCUTT against 2610528J11Rik, the z-score was -2.11 (active).

Regarding CCUUAGGAUAGAAACAAAGTT against Mypn, the z-score was 1.01.

Turning to GGACUUUAUUGAAAAUCUGTT against Zfp365, the z-score is 0.593. With GGUGUUGAACAAGUGCGACTT against Tescl, the z-score is -0.987. For the sequence GGCCACAUUGUCCUAUCAGTT against Cdh16, the z-score is 0.0595. Turning to GGUAGAUGAACUUUAAAGATT against Syt13, the z-score is -0.846. With GGAUGAUCGCUUUUGCUAUTT against Caly, the z-score is 2.02 (active). The value for GGGCUGAAUAAGGAACUGUTT against Nudt16l2 was 1.46; that for GGAGUCCAAGUUUAAGGAATT against 4930522H14Rik was -1.65.

For GGAUGUUAAAGCAAGUGUATT against Olfr1153, the z-score was 0.169.

Take CCAUCAUUUAUGAAGACCCTT against Dcaf7: the z-score was -1.44. With GGUUUGGUGUCAGGUGACATT against Olfr1181, the z-score is -2.05 (active). As for CCACAUACAUUUCACAGGGTT against Kdf1, the figure is -0.806; as for CCCAAAGCGUGACUGUCAATT against Sema4b, -0.623; as for GGAGUUUGUAACCCUCCUGTT against Cabp7, 1.07. With GGACACAAGCCUAUUCCAATT against Rffl, the z-score is 1.59. Regarding GCUGAGGCAAUUUCAACUUTT against Ctla4, the z-score was 0.169. As for GGAAGAAUCGUUUAUGACATT against Ppp4r2, the figure is 0.73. On to GAUCACACUGAAAUCAUCATT against Nudt11, for which the z-score was -1.71. The value for GGACUGUUUACUCAGCUCATT against Slc25a33 was -2.02 (active); that for GGAAAUGCCAUUUGAUUUGTT against Rfpl4 was 0.599. Take GGUCAAAAGACUGUACAUATT against Timm8a2: the z-score was 2.07 (active). As for GGCCUUGAUUCAAUUCAACTT against Tgm6, the figure is 0.812. The value for GGAAACGUAUGAACAAUAATT against Sema4f was 0.896. The value for GGUUCCAUGAGAAAAGGUUTT against F2r was -1.45. Turning to GGAGAUAAUAAUGAAGUCGTT against Sec11c, the z-score is 0.353. The value for CCCUUUCCUAUGCAUUUGCTT against Olfr851 was 0.97; that for CCUGAGAUUUCCUAACAUCTT against Prr11 was -0.281.

GCUGACCUAUUCUGAUCCATT against Chchd4: the z-score is -0.223. As for CGAUGAACACACGUCUUAUTT against Dtl, the figure is 2.05 (active); as for CCGAAAGAUCAGCACAUCCTT against Olfr24, -0.184. As for GGAACUUAUAUCUGCGCCATT against Gprin3, the figure is 0.868.

Take GGCCCAAGAGAACAUCAAATT against Speer2: the z-score was -2.16 (active). Take GGAUUGUGCAGAGCAUCUGTT against Card14: the z-score was -1.45.

For the sequence GCUCAUCUCGAUUUGACUGTT against Cln3, the z-score was -1.67. CCCAAGCCUACCUUACGAGTT against Hipk2: the z-score was -1.67.

CUCCGACCAUACUGGAAGATT against Arpp21: the z-score was -0.406. As for GGUCCUAGGUACAAUCACUTT against Slfn10-ps, the figure is -2.58 (active); as for GGACAUAAUCAAAGACAUCTT against Ddc, 1.15. As for CCUAAAUUUGACUGUGCCUTT against Nudt10, the figure is 2.13 (active); as for CCCACAACUGCAAAUUGUGTT against Olfr782, -1.21.

Consider GCAGCUCAAUUAGAGUCCATT against Gart, for which the z-score was -0.11.

Take CCGCCAGGGAAACAAAUACTT against Zfp414: the z-score is -1.21. GGCCAAGAAACAUGCCCUATT against Pbx2: the z-score is 0.168. With GAUAUGUGCACAAUUCUGCTT against Vmn1r201, the z-score was -2.3 (active). In the case of GGAUUCAUAAAAGAAGCAATT against Zfp90, the z-score is 0.8. As for GGAGACUAAGGAGGUUUAUTT against Ruvbl1, the figure is 0.494.

As for GCAUGAAUUUUGCACGGACTT against Rad18, the z-score is 1.04. Regarding GGAGUUGAGGUGAUUAUCUTT against Olfr1222, the z-score was -2.33 (active). With “GGCAUUAUCGUGGUUGGCATT against Ntpcr”, the z-score is -1.97. For the sequence GGAUGUGUCGGGAAAUGCUTT against Frmd5, the z-score was -1.7.

As for GGUAUCAACAUCACGAUUCTT against Mrgpra1, the z-score is 0.487. For GGGUACCUGUCCAAGGUCATT against Mfn2, the z-score was 0.849. The value for GGGUUGAAAGAGCUUGCCATT against Vmn1r198 was -2.56 (active); that for CCAAAGGUUACCAGGAAGCTT against Pcsk4 was 0.124; that for GGAGCAGGUUACCAGAAAATT against E130114P18Rik was 0.301.

Turning to GGCUCAUGAGAAGACACACTT against Zbtb17, the z-score is 0.204.

GGCUCAAUAAAAUGAAGUGTT against Elovl2: the z-score was 2.03 (active). The value for GAGACUAAUAUAGUGAAUGTT against Foxj1 was -0.314.

(Values after PubChem BioAssay AID1508600 (Functional Genomics Laboratory (NCATS/FGL), 2020).)
